Screens (PubChem BioAssay)
VDR inhibitor: inhibitors of human vitamin D receptor; P11473; VDR-SRC2-3 peptide fluorescence polarization, 2 h; Potency, µM, most hits filed as inhibitors; 400,000 compounds, 0.93% hits; AID 504847
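Two reagent solutions held at 4 deg C in the dark were dispensed, compounds pinned at 23 nl, and the mixture incubated 2 h at room temperature. Read-out: fluorescence polarization of VDR–SRC2-3 peptide binding.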
Tb PFK block: inhibitors of T. brucei phosphofructokinase. Potency, µM (titrated, usually from 57.5 µM), hits mostly inhibitors. T. brucei PFK, ADP-Glo luminescence. AID 485367. 330,000 compounds, 0.17% hits; note: nearly all actives have a fitted effect of over 60% in size
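PFK 1.25 nM, F6P 0.5 mM, ATP 0.1 mM, 0.1 M TEA pH 8.0, 5 mM MgCl2, 0.01% Tween20, 0.1% BSA; 45 min RT. ADP-Glo readout. qHTS titration up to 57 uM; curves fitted, compounds curve-classed.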
BRCA1 expr up: BRCA1 expression activation; 380,000 compounds, 1.1% hits; Potency, µM (highest dose often 46.1 µM), hits mostly activators; MCF7-BRCA1-FFLuc reporter, luminescence, 48 h; response scale: scaled: vehicle 0%, 10 µM genistein 100%; AID 624202; note: nearly all actives have a fitted effect of over 80% in size
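Cells: MCF7-BRCA1-FFLuc, 2000/well. Exposure: 48 h, 37 °C, 5% CO2. Read: luminescence, 15 min post-substrate. Controls: genistein 10 microM (maximal activation), DMSO (neutral).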
PLK1 PBD inh: PLK1 (human) polo-box domain binding inhibition; AID 720504; Potency, µM, actives largely listed as inhibitors; Plk1 PBD binding of FITC phosphopeptide, fluorescence polarization; P53350; 360,000 compounds, 2.8% hits; note: series mostly up to about 57 µM; nearly all actives have a fitted effect of over 65% in size
Target sequence (P53350 whole entry, looked up, the tested form may be a part): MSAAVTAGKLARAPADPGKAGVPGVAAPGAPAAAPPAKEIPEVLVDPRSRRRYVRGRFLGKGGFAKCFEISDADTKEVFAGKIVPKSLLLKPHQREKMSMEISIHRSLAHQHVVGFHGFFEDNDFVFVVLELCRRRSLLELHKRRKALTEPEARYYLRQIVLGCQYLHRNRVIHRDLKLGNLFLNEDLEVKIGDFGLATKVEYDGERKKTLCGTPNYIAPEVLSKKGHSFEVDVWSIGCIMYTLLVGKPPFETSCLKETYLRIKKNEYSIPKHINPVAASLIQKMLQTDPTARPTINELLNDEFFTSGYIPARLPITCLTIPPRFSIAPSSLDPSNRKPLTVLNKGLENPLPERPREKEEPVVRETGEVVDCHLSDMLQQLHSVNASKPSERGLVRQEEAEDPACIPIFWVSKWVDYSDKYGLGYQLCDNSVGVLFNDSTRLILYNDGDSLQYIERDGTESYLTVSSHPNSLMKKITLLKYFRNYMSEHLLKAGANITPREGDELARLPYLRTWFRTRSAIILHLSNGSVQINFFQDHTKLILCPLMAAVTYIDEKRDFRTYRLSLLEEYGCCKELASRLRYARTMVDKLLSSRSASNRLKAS
Each line names hits and unclear results; the compound was inactive in the other large screens. Most compounds without a hit are left out; they make up all but 3.9% or so of the library. Calls come from the whole dose curve; as a rule, active = well fitted curve in the direction sought with a large enough effect; inconclusive = small, poorly fitted or top-dose-only effect, or another doubt; inactive = no such curve, though single readings can be large; an effect the other way counts as inactive or inconclusive.

O=C(CSc1ncccc1C(=O)Oc1ccccc1Cl)Nc1ccccc1Cl	BRCA1 expr up 11µM (no result: Tb PFK block, PLK1 PBD inh)
COC(=O)NC1CC2C=CC1C1C=CC21 (stereo not given)	none (no result: VDR inhibitor, Tb PFK block)
CN(C)CC(C(=O)c1ccccc1)c1ccccc1 (stereo not given)	VDR inhibitor 50µM
Clc1ccc2c(SCC3CO3)c3ccccc3nc2c1 (stereo not given)	VDR inhibitor 39.8µM (no result: Tb PFK block)
CSc1ccc(/C=C/C(=O)NC(=O)c2ccccc2O)cc1	BRCA1 expr up 13µM
COc1ccc(CCNC(=O)C2(c3cccs3)CCOCC2)cc1OC	none (no result: Tb PFK block, BRCA1 expr up, PLK1 PBD inh)
O=S(=O)(Nc1c(Br)cc(Br)c2cccnc12)C1CCCCC1	none (no result: Tb PFK block, PLK1 PBD inh)
CCc1cc(=O)oc2cc(OCc3ccc(C(=O)O)o3)ccc12	BRCA1 expr up 6.3µM
CC1(C)Cc2c(cnn2-c2ccc(F)cc2)C(NC(=O)CCN2CCCC2=O)C1 (stereo not given)	VDR inhibitor inconclusive, PLK1 PBD inh 3.36µM
CC(C)C[C@H]1CN(CCCC[C@H]2CNC(=O)C(=O)N2CCc2ccccc2)C(=O)C(=O)N1CCc1ccc(O)cc1	none (no result: VDR inhibitor, Tb PFK block)
O=S(=O)(NN1CCOCC1)c1cc(Cl)cc(Cl)c1O	VDR inhibitor inconclusive, PLK1 PBD inh 15µM
COc1ccc2cc3c(N)c(C(=O)NCc4ccco4)sc3nc2c1	BRCA1 expr up 5.62µM
O=c1c2cnn(-c3ccc(F)cc3)c2ncn1Cc1cccc(Cl)c1	none (no result: Tb PFK block, BRCA1 expr up, PLK1 PBD inh)
N#Cc1ccc2sn(-c3ccccc3)c(=O)c2c1	BRCA1 expr up 11µM, PLK1 PBD inh 2.7µM (no result: VDR inhibitor, Tb PFK block)
Cc1ccccc1S(=O)(=O)Cc1ccc(C(=O)NC2CCCCC2)o1	PLK1 PBD inh 21µM
CC1=CSC2=NS(=O)(=O)CCN12	PLK1 PBD inh 23.8µM
CCOc1ccc(NS(=O)(=O)c2ccc3c(c2)N(C(C)=O)CCS3)cc1	PLK1 PBD inh 27µM
COc1cc2c(cc1NC(=O)COc1cc(C)ccc1C)oc1ccccc12	none (no result: Tb PFK block, BRCA1 expr up, PLK1 PBD inh)
Cc1ccc(Cn2c(=S)[nH]c3ccc(N4CCOCC4)cc3c2=O)o1	VDR inhibitor 18µM, PLK1 PBD inh 21µM
COc1ccc(Nc2nc(-c3cccnc3)cs2)c(OC)c1	BRCA1 expr up 11µM
CCCC(C(=O)NCC1CCCO1)N(Cc1ccco1)C(=O)CNS(=O)(=O)c1ccc(F)cc1 (stereo not given)	PLK1 PBD inh 15µM
CCc1ccc(-c2csc3[n+]2CCN3C(C)=O)cc1	VDR inhibitor 25.1µM, Tb PFK block inconclusive, PLK1 PBD inh inconclusive
COCCN(C(=O)c1sc2ccccc2c1Cl)c1c(N)n(CC(C)C)c(=O)[nH]c1=O	none
CN(C)CCCN(C(=O)c1ccc2c(c1)OCCO2)c1nc2cc3c(cc2s1)OCO3	none
Cc1ccc(-c2nnn(CCC(=O)NC(C)(C)C)n2)cc1	BRCA1 expr up 14µM
Cc1cc(C(=O)O)ccc1-n1c(C)cc(/C=C2\SC(=O)NC2=O)c1C	none
CCc1ccc([C@@H]2CC=C(C(=O)O)[C@H](c3ccc(Br)cc3)N2S(=O)(=O)c2ccc(C)cc2)cc1	VDR inhibitor inconclusive, PLK1 PBD inh 26.7µM
O=C(NCCCN1CCN(c2cccc(Cl)c2)CC1)c1ccc2nc(Cc3ccccc3)oc2c1	none (no result: Tb PFK block, BRCA1 expr up, PLK1 PBD inh)
CC(=O)Nc1c(O)cc(Br)c2nonc12	none (no result: Tb PFK block, PLK1 PBD inh)
N#CN=C1SCCS1	PLK1 PBD inh 3.4µM
COc1ccc(C2c3cc(OC)c(OC)cc3CC(=O)N2c2ccc(C)c(F)c2)cc1 (stereo not given)	none (no result: Tb PFK block, BRCA1 expr up, PLK1 PBD inh)
Cc1ccccc1C1CC(=O)Nc2ccc3ccccc3c21 (stereo not given)	none (no result: Tb PFK block, PLK1 PBD inh)
Cc1ccccc1C1=C/C(=C(\SS/C(C(=O)c2ccc(OCC(=O)O)c(Cl)c2Cl)=C2\C=C(c3ccccc3C)SS2)C(=O)c2ccc(OCC(=O)O)c(Cl)c2Cl)SS1	VDR inhibitor 39.8µM, PLK1 PBD inh 16.8µM (no result: Tb PFK block)
CCOC(=O)C1=C(C)N=c2sc(=Cc3cc(Cl)c(OCC(=O)O)c(Cl)c3)c(=O)n2C1c1cccc(OC)c1 (stereo not given)	PLK1 PBD inh 27µM (no result: VDR inhibitor, Tb PFK block)
NC(=O)c1cc2ccccc2oc1=NCc1ccccc1	none
CC(CN1CCN(CC(C)C(=O)c2ccccc2)CC1)C(=O)c1ccccc1 (stereo not given)	none (no result: Tb PFK block)
O=C(C1COc2ccccc2O1)N1CCc2ccccc21 (stereo not given)	Tb PFK block inconclusive, BRCA1 expr up 11µM, PLK1 PBD inh inconclusive
Cn1nc(C(=O)Nc2nc3ccccc3[nH]2)ccc1=O	BRCA1 expr up 7.94µM
Cc1cccc(NC(=O)CCS(=O)(=O)c2cc3c(cc2Cl)NC(=O)CO3)c1	VDR inhibitor inconclusive, PLK1 PBD inh 11.9µM
O=C1[C@H]2CCC=C[C@H]2[C@H](c2ccccc2Br)N1Cc1ccccc1	VDR inhibitor 56µM
CCOC(=O)N1CCc2c(sc(NCc3cccc(F)c3)c2C(=O)Nc2ccc(OC)cc2OC)C1	none (no result: Tb PFK block, BRCA1 expr up, PLK1 PBD inh)
CCOc1ccc(N2C(=O)CC(N3CCN(c4ccccc4F)CC3)C2=O)cc1 (stereo not given)	PLK1 PBD inh 27µM
O=C(CCCN1C(=O)/C(=C\c2ccco2)SC1=S)Nc1ccc(O)cc1C(=O)O	VDR inhibitor inconclusive, PLK1 PBD inh 16.8µM
N#C/C(=C/c1ccc(N2CCCCCC2)o1)c1cccc(F)c1	VDR inhibitor 44.7µM, BRCA1 expr up inconclusive
CCCCn1c(NC(=O)c2ccc(Br)o2)c(S(=O)(=O)c2ccccc2)c2nc3ccccc3nc21	VDR inhibitor inconclusive, PLK1 PBD inh 25µM
CS(=O)(=O)NCCCNc1ccc(C(F)(F)F)cc1[N+](=O)[O-]	none
Cc1ccc(CNC(=O)c2cccn2-c2nnc(N3CCCCC3)s2)cc1	none (no result: Tb PFK block, BRCA1 expr up, PLK1 PBD inh)
CCn1nnnc1SCC(=O)N1CCCc2ccccc21	PLK1 PBD inh 27µM
O=C(OCc1ccccc1F)c1ccc2c(c1)-c1ccccc1C2=O	BRCA1 expr up 7.1µM
C/C(=N/NC(=O)c1ccccn1)c1c[nH]c2ccccc12	BRCA1 expr up 7.1µM
CCOC(=O)C1=C(C)N=c2s/c(=C/c3ccc(OCC(=O)O)cc3)c(=O)n2C1c1cc(OC)c(OC)c(OC)c1 (stereo not given)	VDR inhibitor inconclusive
Cc1ccc(S(=O)(=O)c2nc(-c3cccs3)oc2SC(C)c2ccccc2)cc1 (stereo not given)	none (no result: Tb PFK block, BRCA1 expr up, PLK1 PBD inh)
CN(C)c1ncc2nc(-c3cccs3)c(=O)n(-c3ccccc3)c2n1	none (no result: Tb PFK block, BRCA1 expr up, PLK1 PBD inh)
CC1(C(=O)NS(=O)(=O)c2ccc(Cl)cc2)CCN1C(=O)c1ccc(C2CCCCC2)cc1 (stereo not given)	none (no result: VDR inhibitor, Tb PFK block)
CC(C)(C)c1ccc(O)c(O)c1	Tb PFK block inconclusive
COc1ccc(C2=Nc3ccccc3N(C(=O)c3ccc(C)cc3)C2C(=O)NCc2ccccc2)cc1 (stereo not given)	none (no result: VDR inhibitor, Tb PFK block, BRCA1 expr up)
CC(C)[C@@H](CC(=O)N[C@@H]1CCCC[C@H]1C(=O)N[C@H](CC(=O)N[C@@H](CCC(=O)O)CC(=O)O)Cc1c[nH]c2ccccc12)NC(=O)C[C@H](CO)NC(=O)[C@@H]1CNCC[C@H]1N	none (no result: Tb PFK block, BRCA1 expr up, PLK1 PBD inh)
COc1ccc(CNC(=O)C(=O)NCC(c2ccco2)S(=O)(=O)c2cccs2)cc1 (stereo not given)	none (no result: Tb PFK block, BRCA1 expr up, PLK1 PBD inh)
